In PubChem BioAssay (NCATS):
Results filed as inconclusive are left out. The source made the active and inactive calls. Unless noted, the call rests on the fitted dose curve; in most records, active means well fitted curve in either direction with a large enough effect (not every such curve was filed as active); inconclusive means small, poorly fitted or top-dose-only effect, or another doubt; inactive means flat fitted curve, though single readings scatter.

Columns and labels:
[1] = target: Lysosomal acid glucosylceramidase (Homo sapiens) (UniProt P04062); assay: Glucocerebrosidase-p2 (AID 348; in the data active means potency below about 10 µM; further: potency means the concentration at half of the fitted maximal effect); settings: purified GBA, blue fluorogenic substrate, 40 min
In short: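 Normal human glucocerebrosidase (0.2 nM) with blue fluorogenic substrate (80 uM final) in citrate/phosphate pH 5.9 with 10mM sodium taurocholate, 0.01% tween-20; 40 min RT, NaOH/glycine stop; fluorescence Ex 365/Em 440; AC50 from a titration from 0.6 nM upwards.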

[2] = AP1 Signaling Pathway (AID 357); settings: ME-180 AP-1-bla reporter, EGF-induced, beta-lactamase ratio, 5 h; at 7.69 µM (top of the series) unless noted; further: on the % scale 0 is the no-effect control and ±100 the full control effect
In short: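 ME-180 cells with beta-lactamase reporter under AP-1 response element, stimulated with EC50 EGF; compounds tested in titration series, 5 h at 37 °C. CCF4 substrate added 2.5 h at room temperature; 460/530 nm emission ratio gave %activity and AC50.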

[3] = target: Cytochrome P450 1A2 (Homo sapiens) (UniProt P05177); assay: p450-cyp1a2 (AID 410; calls by dose curve; further: potency means the concentration at half of the fitted maximal effect;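 on activity change, negative = inhibition: -100% = full effect of reference inhibitor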); settings: recombinant CYP1A2, luciferin-ME demethylation, luminescence; series mostly up to 57 µM
In short: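 20nM CYP1A2, 100uM Luciferin-ME (=Km), 100mM KPO4; cpd 10 min RT; +NADPH regen, 60 min RT; stop/detect 20 min; luminescence. Normalized to furafylline 57 uM = full inhibition.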

[4] = NFAT Signaling Pathway (AID 444); settings: Jurkat NFAT-bla M1, carbachol, beta-lactamase ratio, 5 h; at 7.69 µM (top of the series) unless noted;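 further: carbachol stimulus at about its EC50 of 1 µM final; on the % scale 0 is the no-effect control and ±100 the full control effect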
In short: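 Jurkat cells carrying an NFAT-driven β-lactamase reporter and co-transfected muscarinic M1 receptor were treated with compound plus carbachol (1 uM final, an EC50 level) for 5 h at 37 °C. CCF4 loading followed for 1 h at RT; 460/530 nm ratio gave %activity.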

[5] = Stat Signaling Pathway (AID 446); settings: ME-180 (cervical carcinoma) SIE beta-lactamase reporter, IL-6 stimulated, 5 h; at 7.69 µM (top of the series) unless noted;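 further: ME-180 cervical cancer cells given 40 pM IL-6 alongside compound; SIE-controlled beta-lactamase reporter measured as 460/530 nm FRET emission ratio; on the % scale 0 is the no-effect control and ±100 the full control effect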
In short: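 Compound effects on IL-6-induced STAT reporter activity were measured in ME-180 cells. After overnight culture, cells were co-treated with 40 pM IL-6 for 5 hrs before beta-lactamase substrate loading at room temperature.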

[6] = target: Glucocorticoid receptor (Homo sapiens) (UniProt P04150); assay: GR-EFC Redistribution (AID 451; calls by dose curve; further: potency means the concentration at half of the fitted maximal effect); settings: CHO-K1 GR-EFC translocation, beta-gal luminescence, 2 h
In short: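 CHO-K1 cells stably expressing nuclear-localized β-gal enzyme acceptor and GR fused C-terminally to the enzyme donor fragment; ligand-driven nuclear translocation restores β-gal by complementation. Compounds titrated up to 46 uM final, 2 h at 37 °C; luminescence read.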

[7] = target: Mitogen-activated protein kinase 10 (Mus musculus) (UniProt Q61831); assay: JNK3 AlphaScreen Assay (AID 530); settings: JNK3 lysate, c-Jun phosphorylation; series mostly up to 57.1 µM;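 further: kinase came from lysate of stimulated human HepG2 cells; signal reports phosphorylation of biotinylated GST-cJun 1-79 at Ser73 with 10 µM ATP; on the % scale 0 is the no-effect control and ±100 the full control effect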
In short: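 Biotinylated GST-cJun(1-79) served as substrate for JNK3 in HepG2 lysates stimulated with IL-1beta and TNF-alpha. ATP was 10 uM final, pH 7.6. Ser73 phosphorylation was quantified by AlphaScreen (680 nm excitation).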

[8] = target: 3',5'-cyclic-AMP phosphodiesterase 4B (Homo sapiens) (UniProt Q07343); assay: qHTS Assay for Inhibitors of PDE-IV (AID 607; active means well fitted activation curve with a large enough effect in the main read-out, with a control signal flat, not every such curve was filed as active; further: % of control where 0% means no effect); settings: HEK293 ACTOne CNG channel cells, membrane potential fluorescence; series mostly up to 22.9 µM
In short: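 ACTOne HEK293 cells carry a modified cAMP-gated CNG channel and express endogenous PDE4; plated 1000 cells/well, compounds up to 22.9 uM final. Membrane-potential dye fluorescence (ex 535/em 590) was read; parental cells received 10 uM forskolin + 100 uM RO 20-1724.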

[9] = qHTS Assay for Lipid Storage Modulators (AID 1519; calls by dose curve); settings: Drosophila S3 cells, BODIPY lipid droplet/cell ratio, laser cytometry, cells loaded with oleic acid; for activity change, negative = inhibition: at 57.5 µM (top of the series)
In short: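 Cells seeded at 5,000 per well were treated with compounds over a concentration series and loaded with oleic acid (400 uM, as added). Lipid droplet fluorescence (488 nm excitation, 500-530 nm channel) was read by laser-scanning cytometry and normalized to 20 uM Triacsin C.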

[10] = Primary qHTS for small molecule stabilizers of the endoplasmic reticulum resident proteome: Secreted ER Calcium Modulated Protein (SERCaMP) assay (AID 1508630; active means well fitted inhibition curve with a large enough effect; further: on the % scale 0 is the no-effect control and ±100 the full control effect); settings: SH-SY5Y GLuc-SERCaMP (Gaussia luciferase released on ER calcium loss) secretion, thapsigargin, luminescence; series mostly up to 38.4 µM
In short: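 The SH-SY5Y reporter protocol was run at 3 concentrations up to 38.3 uM (primary) or 11 concentrations (follow-up): 16 h compound, 100 nM thapsigargin for 4 h, then extracellular luciferase luminescence.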

[11] = measured here: cell count channel max response
[12] = measured here: lipid channel max response

Sequence of Cytochrome P450 1A2 (Homo sapiens) (P05177 whole entry, looked up): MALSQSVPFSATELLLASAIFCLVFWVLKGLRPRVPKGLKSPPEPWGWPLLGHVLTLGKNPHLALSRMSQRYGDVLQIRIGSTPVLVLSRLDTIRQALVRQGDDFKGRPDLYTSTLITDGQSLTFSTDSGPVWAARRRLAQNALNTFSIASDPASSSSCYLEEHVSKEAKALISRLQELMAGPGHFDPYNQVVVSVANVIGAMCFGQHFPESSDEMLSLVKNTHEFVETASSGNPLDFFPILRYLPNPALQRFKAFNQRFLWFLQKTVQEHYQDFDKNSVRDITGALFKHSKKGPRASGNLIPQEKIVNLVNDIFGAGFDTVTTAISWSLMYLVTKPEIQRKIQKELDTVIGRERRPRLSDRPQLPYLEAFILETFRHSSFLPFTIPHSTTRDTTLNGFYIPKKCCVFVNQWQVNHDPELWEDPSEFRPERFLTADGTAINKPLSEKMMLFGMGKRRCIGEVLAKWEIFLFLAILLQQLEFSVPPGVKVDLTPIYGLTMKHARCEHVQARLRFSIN
Sequence of Glucocorticoid receptor (Homo sapiens) (P04150 whole entry, looked up, the tested form may be a part): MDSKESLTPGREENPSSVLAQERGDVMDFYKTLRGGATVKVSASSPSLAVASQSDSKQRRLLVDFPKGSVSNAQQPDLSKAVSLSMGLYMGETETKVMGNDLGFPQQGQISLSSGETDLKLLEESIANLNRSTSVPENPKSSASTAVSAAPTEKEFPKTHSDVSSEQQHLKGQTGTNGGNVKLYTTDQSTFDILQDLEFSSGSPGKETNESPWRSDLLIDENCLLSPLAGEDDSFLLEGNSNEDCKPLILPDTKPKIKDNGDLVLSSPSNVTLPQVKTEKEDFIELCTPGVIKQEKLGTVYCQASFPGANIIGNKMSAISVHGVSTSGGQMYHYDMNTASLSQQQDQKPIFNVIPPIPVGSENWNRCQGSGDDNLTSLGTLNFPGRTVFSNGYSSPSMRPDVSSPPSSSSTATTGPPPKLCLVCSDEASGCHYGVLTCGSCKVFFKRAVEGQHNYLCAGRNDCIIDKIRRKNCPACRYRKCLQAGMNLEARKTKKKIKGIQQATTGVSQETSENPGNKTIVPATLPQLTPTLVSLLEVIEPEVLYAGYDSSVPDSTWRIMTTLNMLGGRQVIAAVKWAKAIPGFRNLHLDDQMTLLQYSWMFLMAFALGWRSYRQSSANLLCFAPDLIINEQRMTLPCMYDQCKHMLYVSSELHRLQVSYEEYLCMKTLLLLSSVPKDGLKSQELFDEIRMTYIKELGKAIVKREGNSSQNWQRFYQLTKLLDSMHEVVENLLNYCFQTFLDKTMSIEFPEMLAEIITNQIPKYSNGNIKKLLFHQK
Sequence of 3',5'-cyclic-AMP phosphodiesterase 4B (Homo sapiens) (Q07343 whole entry, looked up): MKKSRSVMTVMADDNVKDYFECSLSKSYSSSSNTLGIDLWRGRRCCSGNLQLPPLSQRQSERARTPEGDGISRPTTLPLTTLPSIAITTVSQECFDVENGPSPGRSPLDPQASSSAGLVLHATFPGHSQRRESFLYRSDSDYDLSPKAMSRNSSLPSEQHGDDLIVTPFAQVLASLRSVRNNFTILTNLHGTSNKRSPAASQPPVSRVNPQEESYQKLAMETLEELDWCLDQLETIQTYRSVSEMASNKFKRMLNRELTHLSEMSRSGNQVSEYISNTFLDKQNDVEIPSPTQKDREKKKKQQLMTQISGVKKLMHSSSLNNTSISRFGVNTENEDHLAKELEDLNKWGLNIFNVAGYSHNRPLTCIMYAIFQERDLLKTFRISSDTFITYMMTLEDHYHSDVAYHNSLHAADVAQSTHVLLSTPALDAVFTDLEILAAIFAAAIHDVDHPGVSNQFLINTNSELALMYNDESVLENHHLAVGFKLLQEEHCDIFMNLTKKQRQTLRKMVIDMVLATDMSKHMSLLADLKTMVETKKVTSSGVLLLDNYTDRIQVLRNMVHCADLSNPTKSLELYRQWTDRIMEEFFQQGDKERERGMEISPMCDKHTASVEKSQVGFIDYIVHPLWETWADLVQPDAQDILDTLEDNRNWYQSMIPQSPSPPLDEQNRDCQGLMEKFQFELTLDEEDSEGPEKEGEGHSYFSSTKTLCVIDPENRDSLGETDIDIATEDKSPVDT
Sequence of Lysosomal acid glucosylceramidase (Homo sapiens) (P04062 whole entry, looked up): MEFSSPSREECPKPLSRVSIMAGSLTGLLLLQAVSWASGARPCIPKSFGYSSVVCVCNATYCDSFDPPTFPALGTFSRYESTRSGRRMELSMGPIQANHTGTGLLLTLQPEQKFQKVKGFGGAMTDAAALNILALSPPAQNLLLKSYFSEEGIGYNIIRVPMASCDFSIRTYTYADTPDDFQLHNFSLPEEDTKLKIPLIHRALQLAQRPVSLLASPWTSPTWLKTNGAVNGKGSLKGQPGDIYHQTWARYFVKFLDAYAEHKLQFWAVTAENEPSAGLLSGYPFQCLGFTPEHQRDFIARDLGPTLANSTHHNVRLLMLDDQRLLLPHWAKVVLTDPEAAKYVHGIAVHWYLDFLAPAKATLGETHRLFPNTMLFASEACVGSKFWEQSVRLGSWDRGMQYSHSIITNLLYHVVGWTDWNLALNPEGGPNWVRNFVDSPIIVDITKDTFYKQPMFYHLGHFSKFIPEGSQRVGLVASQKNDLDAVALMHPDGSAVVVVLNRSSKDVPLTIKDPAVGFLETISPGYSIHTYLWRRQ

SMILES | Potency [1] | activity change, negative = inhibition [2] | Potency [3] | activity change, negative = inhibition [4] | activity, negative = inhibition [5] | Potency [6] | outcome [7] | Potency [8] | activity change, negative = inhibition [9] | max response [9, 11] [%] | max response [9, 12] [%] | Potency [10]
O=C(Nc1ccccc1)N1CC[C@@]2(CCCN(C(=O)c3ccco3)C2)C1 | > 11.4 µM (inactive) | -6.95% (inactive) | 10 µM (active) | 4.43% (inactive) | -3.48% (inactive) | > 46 µM (inactive) | inactive | inactive | 0.607% (inactive) | 5.04 | 7.34 | inactive
CS(=O)(=O)N1CCC2(CCN(C(=O)Nc3cccc(C#N)c3)CC2)CC1 | > 11.4 µM (inactive) | 2.04% (inactive) | inactive | 16.4% (inactive) | -21% (inactive) | > 46 µM (inactive) | inactive | inactive | 2.84% (inactive) | -15.9 | -10.5 | inactive
O=C(c1csnn1)N1CCC2(CC1)CN(Cc1cc(C(F)(F)F)cc(C(F)(F)F)c1)C2 | > 11.4 µM (inactive) | 15.8% (inactive) | inactive | -21.8% (inactive) | 3.59% (inactive) | > 46 µM (inactive) | inactive | inactive | -4.63% (inactive) | 8.43 | 5.85 | inactive
COCC(=O)N1CCC2(CC1)CN(Cc1cc(C(F)(F)F)cc(C(F)(F)F)c1)C2 | > 11.4 µM (inactive) | 11% (inactive) | 25.1 µM (active) | 23.6% (inactive) | -2.63% (inactive) | > 46 µM (inactive) | inactive | inactive | -7.21% (inactive) | 25.1 | 17.9 | inactive
CC(C)CN1CCC2(CC1)CCN(C(=O)c1csnn1)CC2 | > 11.4 µM (inactive) | -3.75% (inactive) | inactive | -21.7% (inactive) | -16.4% (inactive) | > 46 µM (inactive) | inactive | inactive | -1.92% (inactive) | -3.14 | -1.99 | inactive
COCC(=O)N1CCC2(CC1)CCN(C(=O)Nc1cccc(F)c1)CC2 | > 11.4 µM (inactive) | 5.9% (inactive) | inactive | 3.94% (inactive) | -5.26% (inactive) | > 46 µM (inactive) | inactive | inactive | 0.649% (inactive) | 10.1 | 10.7 | inactive
COC(=O)N1CCC[C@@]2(CCN(c3ccccn3)C2)C1 | > 11.4 µM (inactive) | -6.02% (inactive) | 15.8 µM (active) | -1.97% (inactive) | 7.71% (inactive) | > 46 µM (inactive) | inactive | inactive | 5.17% (inactive) | 2.62 | 11 | inactive
O=C(c1csnn1)N1CCC2(CC1)CCN(c1ncccn1)CC2 | > 11.4 µM (inactive) | -14.3% (inactive) | inactive | 1.39% (inactive) | -5.07% (inactive) | > 46 µM (inactive) | inactive | inactive | 4.97% (inactive) | -0.155 | 6.88 | inactive
Cc1noc(C)c1C(=O)N1CCC[C@@]2(CCN(c3ncccn3)C2)C1 | > 11.4 µM (inactive) | 2.18% (inactive) | inactive | 7.6% (inactive) | -3.95% (inactive) | > 46 µM (inactive) | inactive | inactive | -1.94% (inactive) | 7.95 | 6.75 | inactive
CC(C)NC(=O)N1CCC2(CC1)CCN(C(=O)c1ccco1)CC2 | > 11.4 µM (inactive) | -2.03% (inactive) | inactive | 12% (inactive) | 8.93% (inactive) | > 46 µM (inactive) | inactive | inactive | 3.89% (inactive) | 8.07 | 11.7 | inactive
O=C(Nc1ccccc1)N1CC2(CCN(C(=O)c3ccco3)CC2)C1 | > 11.4 µM (inactive) | -2% (inactive) | inactive | 3.9% (inactive) | 4.13% (inactive) | > 46 µM (inactive) | inactive | inactive | 5.54% (inactive) | 21.9 | 27.1 | inactive
O=C(c1ccco1)N1CCC2(CC1)CCN(c1ccccc1)CC2 | > 11.4 µM (inactive) | 2.89% (inactive) | inactive | -1.84% (inactive) | -6.6% (inactive) | > 46 µM (inactive) | inactive | inactive | 1.71% (inactive) | 23.3 | 29.9 | inactive
COC(=O)N1CCC2(CC1)CN(C(=O)Nc1ccccc1)C2 | > 11.4 µM (inactive) | -8.08% (inactive) | inactive | 8.68% (inactive) | 1.2% (inactive) | > 46 µM (inactive) | inactive | inactive | 5.14% (inactive) | -14.6 | -8.35 | inactive
CC(=O)N1CCC2(CC1)CN(Cc1ccccc1)C2 | > 11.4 µM (inactive) | 9.85% (inactive) | inactive | 0.306% (inactive) | -5.51% (inactive) | > 46 µM (inactive) | inactive | inactive | -0.469% (inactive) | -1.63 | -1.86 | inactive
